This is a sample that favours compounds with a hit; in the whole collection about 0.34% have one here.
Vif-A3F inh = blocks the Vif interaction with APOBEC3F; Potency, µM (titrated, usually from 46.1 µM), for inactives: at the top dose activity, negative = active; 390,000 tested, 0.2% active; HeLa A3F-eYFP + Vif (tagged APOBEC3F with the HIV-1 protein that degrades it), YFP fluorescence increase; AID 602313; note: % of control where 0% means no effect; nearly all actives have a fitted effect of over 65% in size
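Fluorescence increase (Ex 488/Em 500-530) after overnight compound treatment at 37 deg C flags inhibition of Vif-driven A3F-eYFP loss in stable HeLa A3F-eYFP/Vif cells seeded overnight beforehand.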
Epigenetic derep = epigenetic control regulation, reporter derepression; 280,000 tested, 0.2% active; murine LDR cells, GFP reporter derepression, 30 h; Potency, µM (highest dose often 53.9 µM), inactives show at the highest dose GFP activation, most hits filed as activators; AID 1865; note: % of control where 0% means no effect; nearly all actives have a fitted effect of over 60% in size
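In this reporter-derepression format, murine cells bearing a silenced integrated CMV-GFP locus incubate with test compound (30 h, 37 C), then are washed and imaged; fluorescent objects of 20–120 um count as induced cells.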
Vif-APOBEC3G blk = blocks the Vif interaction with human APOBEC3G; Q9HC16; HeLa A3G-eYFP + Vif (tagged APOBEC3G with the HIV-1 protein that degrades it), YFP fluorescence, overnight; Potency, µM (doses to about 46.1 µM), inactives show at the top dose activity, negative = active, hits mostly inhibitors; 410,000 tested, 0.076% active; AID 602310; note: % is set by controls: 0 for no effect and ±100 for the full control effect; nearly all actives have a fitted effect of over 60% in size
Target sequence (Q9HC16 whole entry, looked up): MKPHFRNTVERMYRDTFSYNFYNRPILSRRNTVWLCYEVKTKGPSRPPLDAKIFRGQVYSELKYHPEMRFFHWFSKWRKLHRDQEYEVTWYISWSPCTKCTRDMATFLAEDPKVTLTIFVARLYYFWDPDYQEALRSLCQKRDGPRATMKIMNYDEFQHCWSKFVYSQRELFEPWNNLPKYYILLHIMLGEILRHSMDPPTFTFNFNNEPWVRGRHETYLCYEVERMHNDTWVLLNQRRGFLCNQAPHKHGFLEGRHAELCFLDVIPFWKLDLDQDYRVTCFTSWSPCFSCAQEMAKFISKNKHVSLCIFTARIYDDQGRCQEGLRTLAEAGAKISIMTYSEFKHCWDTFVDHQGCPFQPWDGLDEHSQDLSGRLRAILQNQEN
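Read-out is eYFP fluorescence (Ex 488/Em 500-530) from Vif-expressing HeLa A3G-eYFP cells; more signal means A3G escaped Vif-mediated degradation. Cells plated overnight, compound pinned in, incubated overnight at 37 deg C.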
Numbers without * were called inactive; i = inactive; ? = inconclusive; . = no result given. Calls come from the whole dose curve; as a rule, active = well fitted curve in the direction sought with a large enough effect; inconclusive = small, poorly fitted or top-dose-only effect, or another doubt; inactive = no such curve, though single readings can be large; an effect the other way counts as inactive or inconclusive. Potency is the fitted concentration of half-maximal effect.

SMILES	Vif-A3F inh	Epigenetic derep	Vif-APOBEC3G blk
COc1ccc(CNC(=O)CSc2ncc3c(n2)-c2ccc(Cl)cc2N(Cc2ccccc2)S3(=O)=O)cc1	-2%	16µM*	4%
Fc1cccc(F)c1/C=C/c1ccc2ccccc2n1	-16%	0%	-8%
COc1cc2c(cc1OC)C(c1cc(-c3cc(Cl)ccc3Cl)oc1C)=NCC2	.	.	-1%
CC1=CC(=C(c2ccc(N)cc2)c2ccc(N)cc2)C=CC1=N	.	.	8%
O=C1C(C2=C(O)c3ccccc3C2=O)=Nc2ccccc21	?	7.9µM*	?
c1ccc(Nc2nc3ccccc3n3nnnc23)cc1	?	4%	-21%
c1ccc(-c2cnn3c(-c4ccccc4)c(-c4ccccc4)nc3n2)cc1	?	2.8µM*	?
Cc1ccc(C(=O)CSc2nsc(C)c2C#N)cc1	-26%	8%	-17%
C=C1C=C(C(F)F)n2ncc(C(=O)NCc3ccc(OC)c(OC)c3)c2N1	.	.	-1%
Nc1nc(SCc2ccccc2Cl)nc2nc3c(cc12)CCCC3	?	-1%	?
COc1ccc(/C=C2\CC/C(=C\c3ccc(OC)cc3OC)C2=O)c(OC)c1	8.9µM*	?	-23%
CC(NC(=S)Nc1cccc(C(F)(F)F)c1)C(C)(C)C (centres undefined)	32µM*	1%	1%
COc1ccc(CCC(=O)NO)cc1	.	.	1%
COc1ccc(CN2CC[C@H]3C=CC[C@@H](C(=O)Nc4nccs4)[C@H]3C2=O)cc1OC	.	.	-3%
Cc1n[nH]c(C)c1N1C(=O)c2cccc3c(N4CCCCCC4)ccc(c23)C1=O	?	57%	?
Cc1ccccc1Nc1nc(N)c(C(=O)c2ccccc2Cl)s1	.	-1%	.
Cc1ccc(Nc2nnc(SC/C(O)=C(\C#N)c3nc4ccccc4[nH]3)s2)c(C)c1	-30%	-1%	-1%
O=C(N/N=C/C=C/c1ccccc1[N+](=O)[O-])c1cccs1	0%	1%	-8%
Cc1cnc2ccccc2c1/C=C/c1ccc(N(C)C)cc1	.	.	-15%
O=C(NC1CCCC1)c1cnn2c1NC(=C1CC1)C=C2C(F)F	.	.	-1%
CCN(c1ccccc1)S(=O)(=O)c1nnc(NC(=O)COc2ccc(OC)cc2)s1	8%	?	4%
CCn1c(SCC(=O)c2c[nH]c3ccccc23)nnc1-c1cccs1	22µM*	3%	11µM*
S=c1nc[nH]c2n[nH]nc12	.	.	-13%
CCCCN1C(=O)/C(=C/C=C2\Oc3ccccc3N2CC)SC1=S	i	1µM*	1.6µM*
C=CCSc1nc2sc3c(c2c(=O)n1CC)CCC3	22µM*	.	-4%
SMILES	Vif-A3F inh	Epigenetic derep	Vif-APOBEC3G blk
CCCCCCCCCCCCCCCC[n+]1ccc(CC(O)c2c(C)[nH]c3ccccc23)c2ccccc21 (centres undefined)	.	.	6%
O=[N+]([O-])c1ccc(O/N=[N+](\[O-])N2CCCC2)c([N+](=O)[O-])c1	.	.	-15%
FC(F)(F)c1cccc(-c2noc(-c3cc(-c4ccccc4)c(C(F)(F)F)s3)n2)c1	.	-1%	.
CC[C@@H]1[C@H]2CCCC(=O)N3CC[C@@H](C[C@@H]1OC(=O)Nc1ccc4c(c1)OCO4)[C@@H]23	.	.	-3%
COc1cccc(Cn2cnc3c(cnn3C(C)(C)C)c2=O)c1	.	.	-1%
COc1ccc(/C=C2\C=Cc3ccccc32)cc1OC	.	.	-2%
CCOC(=O)c1cc(N)cc([N+](=O)[O-])c1	1%	1%	3%
COC(=O)c1cccc(NC(=O)/C=C/c2cccc([N+](=O)[O-])c2)c1	0%	3%	-5%
Nc1nc(SCc2ccc(Cl)cc2Cl)nc2nc3c(cc12)CCCC3	22µM*	18µM*	?
CC(C)(C)C(=O)CSc1n[nH]c(-c2ccccc2)n1	.	.	3%
COc1cc(/C=C2\SC(=S)N(CCC(=O)Nc3ccccn3)C2=O)cc(OC)c1OC	25µM*	.	-21%
CCOC(=O)/C(N=Nc1c(C)n(C)n(-c2ccccc2)c1=O)=C(/O)c1ccccc1	11%	1%	1%
CCCN1C(=O)/C(=C/c2ccncc2)SC1=S	-2%	-3%	1%
CN1C(=O)C2(c3ccccc31)N(c1cccc(C(F)(F)F)c1)C(=O)CS2(=O)=O (centres undefined)	5%	4%	0%
N#CC1=C(N)Oc2cc(N)ccc2C1c1ccc(F)cc1 (centres undefined)	-8%	1%	?
Cc1ccc(S(=O)(=O)Nc2nc3ccccc3nc2N2CCOCC2)cc1	-12%	.	0%
C=CCc1c(C)nc(-c2ccccc2)nc1N/N=C/c1ccccc1	?	0%	-4%
Cc1c(N=N/C(C(=O)Nc2ccccc2)=C(/O)c2ccccc2)c(=O)n(-c2ccccc2)n1C	10µM*	?	-3%
CCOC(=O)c1ccc(Nc2nc3ccccc3nc2NS(=O)(=O)c2ccc(Cl)cc2)cc1	7.1µM*	-1%	-27%
COC(=O)c1ccc2c(=O)n(CCCCCC(=O)NCc3ccc(OC)cc3)c(=O)[nH]c2c1	1%	-1%	1%
O=C(C[n+]1cccc2cccc(O)c21)c1ccc(Cl)cc1	.	.	-22%
COc1ccc(/C=C2\SC(=S)N(CCC(=O)N3CCCCC3)C2=O)cc1	-3%	.	-1%
Cc1ccc(N2C(=O)c3ccccc3C2=O)cc1	-3%	-2%	0%
ClCC1NCC(c2ccccc2Cl)c2c1[nH]c1ccccc21 (centres undefined)	22µM*	?	?
Cc1nonc1NC(=O)CSc1nc2c(C)cccc2cc1C#N	7.9µM*	16µM*	?
SMILES	Vif-A3F inh	Epigenetic derep	Vif-APOBEC3G blk
CCOc1ccc2nc(N3C(=O)/C(=C/c4ccc(Cl)cc4)NC3=S)sc2c1	5µM*	1%	-3%
CCOC(=O)c1[nH]c(C)c(CCC(=O)Nc2ccc(N(CC)CC)cc2C)c1C	-9%	3%	-3%
O=C1/C(=C\c2ccc(O)c(O)c2)SC(=S)N1Cc1ccccc1	?	.	22µM*
COc1cccc(Nc2nc3cc(C)ccc3nc2NS(=O)(=O)c2ccc(Cl)cc2)c1	-4%	-1%	-10%
O=C(N=c1ccn(-c2nc3ccccc3nc2NS(=O)(=O)c2ccccc2)cc1)c1cccs1	25µM*	?	?
Cc1ccnc(Nc2nc(-c3ccccc3)cs2)c1	-17%	.	10%
CC1C/C(=C/c2cccn2C)C(=O)/C(=C/c2cccn2C)C1 (centres undefined)	?	11µM*	?
CC(=O)N/N=C/c1cc(C)n(-c2ccc(Br)cc2)c1C	5%	0%	-7%
O=C(OCc1ccc(F)cc1)c1ccc2c(c1)-c1ccccc1C2=O	-6%	3%	0%
COc1ccc(/C=C/C=C2\NC(=S)NC2=O)cc1	13µM*	?	?
CN1/C(=C\C=C2/SC(=S)N(CC(=O)O)C2=O)C(C)(C)c2ccccc21	?	1%	-5%
Cc1cc(C)nc(Nc2nc(C(N)Cc3ccccc3)cs2)n1 (centres undefined)	.	.	4.5µM*
O=C(C[N+]1(CCc2ccccc2)CCOCC1)c1ccccc1	.	.	-1%
CCN1C(=S)SC(=O)C1=C1C=C(C)N(CCOC)C(C)=C1	.	8%	.
Cc1ccc2c(C(=O)CNC3=NCCS3)c(C)[nH]c2c1	.	.	2%
COc1ccc(/C=N/NC(=O)c2[nH]nc3c2CCc2ccccc2-3)cc1OC	-4%	-1%	3.2µM*
O=C(CSc1n[nH]c(-c2ccccn2)n1)Nc1ccc(Cl)cc1	7.9µM*	.	-7%
O=C1[C@H](Cc2ccccc2)NC/C=C\C[C@@H](c2ccc(Cl)cc2)N1Cc1ccccc1	.	.	-2%
COc1cc(/C=C2\SC(=Nc3cccnc3)NC2=O)cc(OC)c1OC	25µM*	0%	?
Cc1ccc2nccnc2c1	.	.	-15%

Compound activity as filed in PubChem BioAssay.
